USP17 inh – inhibitors of human USP17 deubiquitinase. inhibition, % at 50 µM. 6.5% of 47,000 active. purified USP17, Ub-rhodamine cleavage fluorescence, 3 h. A8MUK1. AID 1645855
USP7 inh – blocks human USP7 ubiquitin-rhodamine cleavage. 0.3% of 47,000 active. purified USP7, Ub-rhodamine cleavage fluorescence. inhibition, % at 20 µM. Q93009
OTUD3 inh – human OTUD3 deubiquitinase inhibition; purified OTUD3, Ub-rhodamine fluorescence, 2 h; AID 1645858; Q5T2D3; inhibition, % at 25 µM; 0.7% of 47,000 active
Target sequence (Q5T2D3 whole entry, looked up): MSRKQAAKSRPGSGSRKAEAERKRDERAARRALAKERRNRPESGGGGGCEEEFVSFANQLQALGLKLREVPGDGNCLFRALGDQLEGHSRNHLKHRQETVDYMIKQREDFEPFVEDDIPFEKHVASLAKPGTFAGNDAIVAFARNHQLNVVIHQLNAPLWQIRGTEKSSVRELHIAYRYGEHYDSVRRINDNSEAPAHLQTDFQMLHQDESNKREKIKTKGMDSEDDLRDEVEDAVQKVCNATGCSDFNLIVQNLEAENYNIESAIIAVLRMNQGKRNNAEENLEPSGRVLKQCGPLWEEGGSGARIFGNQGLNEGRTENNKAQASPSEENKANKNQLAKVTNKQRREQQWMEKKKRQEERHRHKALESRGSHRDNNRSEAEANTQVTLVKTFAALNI
USP10 inh – inhibitors of human USP10 deubiquitinase. AID 1645856. purified USP10, Ub-rhodamine fluorescence, 60 min. inhibition, % at 20 µM. Q14694. 1.1% of 47,000 active
UCHL1 inh – blocks human UCHL1 ubiquitin-rhodamine cleavage. P09936. purified UCHL1, Ub-rhodamine cleavage fluorescence. inhibition, % at 20 µM. 0.2% of 47,000 active. AID 1645859
USP8 inh – inhibitors of human USP8 deubiquitinase; P40818; purified USP8, Ub-rhodamine cleavage fluorescence, 30 min; inhibition, % at 20 µM; 4.2% of 47,000 active
Active calls of the source: *. Sampled rows, rich in hits. Any-hit rate of the full collection: about 9.2%. Rule as the data show it: active = inhibition above about 30%; inactive = the rest.

Screening COc1ccc(N2CCN(C(=O)c3ccc(-c4nc(-c5ccccc5)no4)cc3)CC2)cc1 returned USP17 inh -4, USP7 inh -4, OTUD3 inh -4, USP10 inh 1, UCHL1 inh 0 and USP8 inh -103.
Screening CS(=O)(=O)NC1CCCN(C(=O)Nc2cccc3ccccc23)C1 (configuration not stated) returned USP17 inh 87*, USP7 inh -8, OTUD3 inh 11, USP10 inh -8, UCHL1 inh 5 and USP8 inh 93*.
Cn1c(SCC(=O)c2ccc(F)cc2)nnc1-c1cc2ccccc2o1 was read as USP17 inh 73*, USP7 inh 2, OTUD3 inh 1, USP10 inh 6, UCHL1 inh -1 and USP8 inh 41*.
For CCOc1ccc(S(=O)(=O)n2cc3c(=O)n(C)c(=O)n(C)c3n2)cc1 the results were USP17 inh 33*, USP7 inh -2, OTUD3 inh -1, USP10 inh 0, UCHL1 inh -4 and USP8 inh 2.
Screening CCOC(=O)NC(c1ccccc1F)C1CCc2ccccc2C1=O (configuration not stated) returned USP17 inh -9, USP7 inh -16, OTUD3 inh 0, USP10 inh 0, UCHL1 inh 0 and USP8 inh 1.
Cc1ccc(S(=O)(=O)c2cnc3ccccc3c2N2CCCCC2)cc1 was read as USP17 inh 2, USP7 inh 4, OTUD3 inh 2, USP10 inh 5, UCHL1 inh 5 and USP8 inh 3.
Screening COC1=CC(=O)c2c(O)c3c(c(C)c2C1=O)C[C@@]1(O)[C@H](O[C@H]2CC[C@H](O[C@H]4C[C@@](C)(O)[C@H](OC(=O)c5c(C)ccc(C)c5O)[C@H](C)O4)[C@@H](C)O2)C(=O)C(C(C)=O)=C(O)[C@@]1(O)C3=O returned USP17 inh 22, USP7 inh 55*, OTUD3 inh 53*, USP10 inh -6, UCHL1 inh 58* and USP8 inh -90.
Screening N#Cc1c(-c2cccnc2)c2c([nH]c1=O)-c1ccccc1CC2 returned USP17 inh -119, USP7 inh -6, OTUD3 inh -74, USP10 inh -7, UCHL1 inh -8 and USP8 inh -23.
Screening CC(=O)Nc1ccc(SC(C)C(=O)N2CCc3ccccc3C2)cc1 (configuration not stated) returned USP17 inh -14, USP7 inh -1, OTUD3 inh -3, USP10 inh 0, UCHL1 inh 0 and USP8 inh -8.
CC(C)=CCC/C(C)=C/Cc1c(O)cc2c(c1O)C(=O)OC2 was read as USP17 inh 63*, USP7 inh 88*, OTUD3 inh 79*, USP10 inh 64*, UCHL1 inh 83* and USP8 inh 57*.
Screening CC(C(=O)NCc1ccccc1)N1CCc2ccccc21 (configuration not stated) returned USP17 inh -5, USP7 inh -7, OTUD3 inh -2, USP10 inh -3, UCHL1 inh -2 and USP8 inh -6.
`COc1cccc(CNc2ccc(-c3nc(-c4ccccc4)no3)nn2)c1` gave USP17 inh 24, USP7 inh 24, OTUD3 inh -14, USP10 inh 12, UCHL1 inh 3 and USP8 inh 76*.
For O=C(OCc1cccc(Cl)c1)c1ccc2ccccc2n1 the results were USP17 inh 25, USP7 inh 4, OTUD3 inh 17, USP10 inh 12, UCHL1 inh 5 and USP8 inh 11.
COc1ccc(NC(=O)Cn2cc(C(=O)c3ccccc3)c(=O)c3cc(Cl)ccc32)cc1OC was read as USP17 inh -1, USP7 inh 7, OTUD3 inh -8, USP10 inh 33*, UCHL1 inh 6 and USP8 inh 15.
`Cc1cccc(NC(=O)COC(=O)c2sc3cc(F)ccc3c2Cl)c1` gave USP17 inh 5, USP7 inh 6, OTUD3 inh 0, USP10 inh 6, UCHL1 inh 2 and USP8 inh 2.
`Cc1cc(NC(=O)c2cccc(-n3cnnc3)n2)ccc1NC(=O)c1cc2ccccc2o1` gave USP17 inh 11, USP7 inh 5, OTUD3 inh 6, USP10 inh -1, UCHL1 inh 1 and USP8 inh 15.
`NS(=O)(=O)c1cccc(NC(=O)CN2CCCCCC2)c1` gave USP17 inh 17, USP7 inh 1, OTUD3 inh 2, USP10 inh 0, UCHL1 inh 0 and USP8 inh 7.
Screening CC(C)(C)c1ccc(C(=O)Nc2ccc(O)c(-c3nc4cnccc4o3)c2)cc1 returned USP17 inh 2, USP7 inh 3, OTUD3 inh 0, USP10 inh 5, UCHL1 inh 2 and USP8 inh 61*.
`Cc1ccc2c(NCc3ccc4c(c3)OCO4)c(-c3nc(C)no3)cnc2n1` gave USP17 inh 36*, USP7 inh 3, OTUD3 inh 7, USP10 inh -7, UCHL1 inh -2 and USP8 inh 61*.
COc1ccc2[nH]c(=O)c(CN(C(=O)CCc3ccccc3)c3cccc(C)c3)cc2c1 was read as USP17 inh 4, USP7 inh 2, OTUD3 inh -17, USP10 inh 11, UCHL1 inh 4 and USP8 inh -70.
`Cc1nn(-c2ccccc2)c2[nH]c(=O)c(CNCc3ccc4c(c3)OCO4)cc12` gave USP17 inh 21, USP7 inh 7, OTUD3 inh 14, USP10 inh 4, UCHL1 inh 1 and USP8 inh 77*.
O=c1cc(-c2cncc(Br)c2)nc(-c2ccccc2)[nH]1 was read as USP7 inh 3, OTUD3 inh 11, USP10 inh 10, UCHL1 inh 1 and USP8 inh 34*.
CC(C)CCn1c(=O)c2ccccc2n2c(CCC(=O)NC3CCCCCC3)nnc12 was read as USP17 inh 41*, USP7 inh -32, OTUD3 inh 38*, USP10 inh -6, UCHL1 inh 0 and USP8 inh 27.
For NCCn1nc(C2CCN(C(=O)Cc3cccc(F)c3)C2)c2cccnc21 (configuration not stated) the results were USP17 inh 37*, USP7 inh 3, OTUD3 inh 1, USP10 inh -3, UCHL1 inh -1 and USP8 inh -5.
`O=C(CC(C(=O)Nc1ccc2c(c1)OCO2)C(=O)c1ccccc1)Nc1ccc(Cl)cc1F` (configuration not stated) gave USP17 inh 34*, USP7 inh 6, OTUD3 inh 25, USP10 inh 14, UCHL1 inh 3 and USP8 inh 22.
COc1ccccc1Nc1ncc(C(=O)NCc2ccc3c(c2)OCO3)c2ccccc12 was read as USP17 inh 32*, USP7 inh 6, OTUD3 inh 10, USP10 inh 11, UCHL1 inh 1 and USP8 inh 63*.

Screening data (PubChem)
